Results reported in PubChem BioAssay.
Calls of active or inactive are those of the source.

Tests used:
[1] = E. coli DRC41 culture turbidity changes, primary screen, E. coli filamentation inducer project, strain DRC41, OD650, 48 h (AID 1152);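 further: E. coli MC1000 strain DRC41 lacking acrAB efflux pump and sulA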; conditions: E. coli DRC41 (acrAB sulA), higher = more signal, called active from +8 up or from −8 down
[2] = small-molecule binders of probe aLefty1, primary screen, biochemical, small-molecule microarray, 635/667 nm fluorescence (AID 1153); conditions: higher = more signal;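 further: score merges spot fluorescence with signal-to-noise ratio from the scanned slide images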
[3] = PSAC antagonists in infected red cells, primary screen, cell-based, P. falciparum Indochina, OD700, 1 h (AID 1154); conditions: P. falciparum Indochina infected RBC osmotic lysis, higher = more signal, called active from +8 up or from −8 down
[4] = PSAC antagonists in infected red cells, primary screen, cell-based, P. falciparum Indochina, OD700, 2 h (AID 1155);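 further: lysis reports solute entry through the parasite surface anion channel PSAC; channel blockers reduce lysis of infected cells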; conditions: P. falciparum Indochina infected erythrocytes, osmotic lysis OD700; higher = more signal, called active from +8 up or from −8 down
[5] = osmotic lysis modulators in infected erythrocytes, primary screen, PSAC antagonist project, cell-based, P. falciparum Indochina, OD700, 3 h (AID 1156); conditions: higher = more signal, called active from +8 up or from −8 down
[6] = PSAC antagonists in infected red cells, primary screen, cell-based, P. falciparum Indochina, OD700, 18 h (AID 1157); conditions: P. falciparum Indochina infected erythrocytes, osmotic lysis OD700, 18 h; higher = more signal, called active from +8 up or from −8 down
[7] = modulators of S6 phosphorylation in cells, primary screen, cell-based, A549, cytoblot, luminescence, serum-stimulated (AID 1158); conditions: A549 phospho-S6 cytoblot, 5 h, higher = more signal;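 further: serum-stimulated A549 lung adenocarcinoma cells; signal is phosphorylated S6 detected by cytoblot immunostaining with HRP secondary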
[8] = target: NADPH oxidase 2 (Homo sapiens) (UniProt P04839); assay: NOX2-dependent H2O2 signal modulators, primary screen, NOX inhibitor project, cell-based, HEK293-NOX2, PMA-stimulated, Amplex Red fluorescence (AID 1159); conditions: 45 min, higher = more signal, called active from +8 up or from −8 down; further: test concentration not given here
[9] = target: NADPH oxidase 4 (Homo sapiens) (UniProt Q9NPH5); assay: NOX4-dependent H2O2 signal modulators, primary screen, NOX inhibitor project, cell-based, HEK293-NOX4, tetracycline-induced, Amplex Red fluorescence (AID 1160); conditions: 45 min, higher = more signal, called active from +8 up or from −8 down
[10] = target: NADPH oxidase 5 (Homo sapiens) (UniProt Q96PH1); assay: NOX5-dependent H2O2 signal modulators, primary screen, NOX inhibitor project, cell-based, HEK293-NOX5, Amplex Red fluorescence (AID 1161); conditions: HEK293-NOX5, ionomycin, 45 min, higher = more signal
Chain of NADPH oxidase 5 (Homo sapiens) (Q96PH1 whole entry, looked up): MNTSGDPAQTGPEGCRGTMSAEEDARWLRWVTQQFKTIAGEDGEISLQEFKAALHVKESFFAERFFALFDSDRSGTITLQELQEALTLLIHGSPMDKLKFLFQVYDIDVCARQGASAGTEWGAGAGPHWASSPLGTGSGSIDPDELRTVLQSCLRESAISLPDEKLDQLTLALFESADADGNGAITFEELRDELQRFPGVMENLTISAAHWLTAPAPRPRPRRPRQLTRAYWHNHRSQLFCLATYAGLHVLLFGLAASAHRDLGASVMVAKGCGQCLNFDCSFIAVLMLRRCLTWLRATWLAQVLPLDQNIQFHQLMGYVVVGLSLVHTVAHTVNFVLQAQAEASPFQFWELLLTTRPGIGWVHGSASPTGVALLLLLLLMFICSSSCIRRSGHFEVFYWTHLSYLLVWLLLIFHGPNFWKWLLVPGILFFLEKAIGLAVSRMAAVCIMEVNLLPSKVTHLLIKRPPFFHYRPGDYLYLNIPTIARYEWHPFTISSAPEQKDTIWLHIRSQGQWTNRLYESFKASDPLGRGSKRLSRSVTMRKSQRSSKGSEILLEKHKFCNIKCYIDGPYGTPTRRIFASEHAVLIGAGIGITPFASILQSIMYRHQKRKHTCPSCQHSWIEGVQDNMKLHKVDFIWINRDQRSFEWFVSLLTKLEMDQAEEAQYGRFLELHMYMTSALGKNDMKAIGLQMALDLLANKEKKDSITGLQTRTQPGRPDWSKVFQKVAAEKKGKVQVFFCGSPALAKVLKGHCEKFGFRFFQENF

Chain of NADPH oxidase 2 (Homo sapiens) (P04839 whole entry, looked up): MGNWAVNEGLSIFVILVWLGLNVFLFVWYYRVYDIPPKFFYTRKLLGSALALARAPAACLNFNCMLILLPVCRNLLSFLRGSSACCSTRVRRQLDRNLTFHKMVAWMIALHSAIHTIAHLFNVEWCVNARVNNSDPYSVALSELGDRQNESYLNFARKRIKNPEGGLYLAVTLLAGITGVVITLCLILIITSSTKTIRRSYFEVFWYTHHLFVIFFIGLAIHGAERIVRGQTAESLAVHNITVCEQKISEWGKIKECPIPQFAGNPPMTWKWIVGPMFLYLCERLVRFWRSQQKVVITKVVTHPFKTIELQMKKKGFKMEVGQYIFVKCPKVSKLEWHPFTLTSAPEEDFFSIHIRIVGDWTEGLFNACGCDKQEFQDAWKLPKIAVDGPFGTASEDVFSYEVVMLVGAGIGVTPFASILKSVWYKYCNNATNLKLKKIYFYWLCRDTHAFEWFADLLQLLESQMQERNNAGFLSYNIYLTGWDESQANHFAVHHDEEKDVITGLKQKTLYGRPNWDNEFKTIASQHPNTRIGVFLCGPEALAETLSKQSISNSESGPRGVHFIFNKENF
Chain of NADPH oxidase 4 (Homo sapiens) (Q9NPH5 whole entry, looked up): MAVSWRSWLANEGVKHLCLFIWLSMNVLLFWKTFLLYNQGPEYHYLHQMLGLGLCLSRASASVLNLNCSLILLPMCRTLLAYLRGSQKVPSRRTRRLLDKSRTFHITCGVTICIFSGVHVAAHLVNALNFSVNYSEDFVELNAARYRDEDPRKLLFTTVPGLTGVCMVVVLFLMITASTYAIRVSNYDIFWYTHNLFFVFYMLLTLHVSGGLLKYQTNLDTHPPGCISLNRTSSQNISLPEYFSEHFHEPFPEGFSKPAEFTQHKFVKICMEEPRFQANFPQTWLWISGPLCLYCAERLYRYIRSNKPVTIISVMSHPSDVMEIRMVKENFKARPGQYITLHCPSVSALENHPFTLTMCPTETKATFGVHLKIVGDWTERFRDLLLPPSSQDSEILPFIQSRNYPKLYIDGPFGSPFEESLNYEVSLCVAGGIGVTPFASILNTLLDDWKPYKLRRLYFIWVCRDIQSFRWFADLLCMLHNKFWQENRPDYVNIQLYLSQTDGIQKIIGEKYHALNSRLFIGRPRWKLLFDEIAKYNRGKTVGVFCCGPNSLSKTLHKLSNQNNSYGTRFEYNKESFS

SMILES | z-score [1] | composite z-score [2] | z-score [3] | z-score [4] | z-score [5] | z-score [6] | z-score [7] | z-score [8] | z-score [9] | z-score [10]
O=C1CCCC=C1C(CCc1ccccc1)OC(=O)c1ccc(Br)cc1 (stereo not given) | -0.303 (inactive) | 0.16 | 10.6 (active) | 0.748 (inactive) | -0.295 (inactive) | -0.364 (inactive) | 0.307 | 1.36 (inactive) | 0.397 (inactive) | -1.5
CCOC(=O)[C@H](CC(C)C)NC(=O)CCC1CC(OC(=O)NCCc2ccc(F)cc2)CC2(CCCC(COC(=O)NCCc3ccc(Cl)cc3)O2)O1 (stereo not given in full) | -1.29 (inactive) | 0.18 | 2.96 (inactive) | -0.44 (inactive) | 0.235 (inactive) | 0.0264 (inactive) | -0.146 | 0.333 (inactive) | 1.32 (inactive) | 1.33
COC(=O)CC=C[C@@H](C)[C@@H](C=NO[C@H](C)c1cn([C@@H]2COC[C@H]2O)nn1)NS(=O)(=O)c1ccc(C)cc1 | 0.876 (inactive) | -0.274 | 1.43 (inactive) | 0.269 (inactive) | 0.785 (inactive) | 0.465 (inactive) | 0.459 | -0.283 (inactive) | 0.891 (inactive) | 0.309
CO[C@@H]1COC(=O)[C@@H](C)COC(=O)[C@@H](C)NC(=O)CC=C[C@@H]1C | -0.294 (inactive) | 0.682 | -1.15 (inactive) | -1.26 (inactive) | 0.645 (inactive) | -0.858 (inactive) | 1 | -0.675 (inactive) | -2.43 (inactive) | -2.91
COc1ccc(O[C@H]2C=C[C@@H](c3ccccc3)O[C@@H]2CON=CC[C@@H]2C=C[C@H](OC(C)=O)[C@@H](COC(C)=O)O2)cc1 | -0.259 (inactive) | -0.0054 | 8.95 (active) | 1.95 (inactive) | 1.07 (inactive) | 0.662 (inactive) | -0.981 | -0.279 (inactive) | -2.22 (inactive) | -1.01
CCOC(=O)[C@H](Cc1ccccc1)NC(=O)CCC1CC(OC(=O)NCc2ccc3c(c2)OCO3)CC2(CCCC(COC(=O)NCCC(C)C)O2)O1 (stereo not given in full) | 0.241 (inactive) | -0.0162 | 25.3 (active) | 11.5 (active) | 1.26 (inactive) | 1.5 (inactive) | 0.274 | 1.3 (inactive) | 0.25 (inactive) | 0.277
CO[C@H]1COC(=O)CC=C[C@H](C)[C@@H](OC)COC(=O)[C@@H](C)NC(=O)CC=C[C@@H]1C | 0.0321 (inactive) | -0.152 | -0.848 (inactive) | -0.863 (inactive) | -0.372 (inactive) | -1.99 (inactive) | 1.03 | -0.22 (inactive) | 0.403 (inactive) | -0.0966
O=C1CCCC=C1C(O)CCCCBr (stereo not given) | 0.549 (inactive) | 0.155 | 3.79 (inactive) | 1.15 (inactive) | 1.02 (inactive) | 0.759 (inactive) | 0.231 | -0.772 (inactive) | 0.241 (inactive) | -0.921
COCCNC(=O)OCC1CCCC2(CC(OC(=O)NCc3ccc4c(c3)OCO4)CC(CCC(=O)N[C@@H](C)C(=O)OC)O2)O1 (stereo not given in full) | -0.982 (inactive) | 0.0341 | -1.19 (inactive) | 0.276 (inactive) | 0.0971 (inactive) | 0.296 (inactive) | -0.472 | 1.1 (inactive) | 1.29 (inactive) | 0.89
COc1cccc([C@H]2Oc3ccc(OC)cc3C(=NO[C@@H]3O[C@H](COC(C)=O)[C@@H](OC(C)=O)[C@H](OC(C)=O)[C@H]3OC(C)=O)[C@@H]2O)c1 | -1.34 (inactive) | -0.191 | 0.158 (inactive) | -0.0728 (inactive) | -0.362 (inactive) | 0.146 (inactive) | -1.09 | 0.484 (inactive) | 0.905 (inactive) | 0.486
O=C(NN=C1C[C@@H](O)[C@@H](O)[C@@H]2[C@@H]3C(=O)N(C[C@@H]4CCCO4)C(=O)[C@@H]3CC[C@@H]12)OCc1ccccc1 | 0.828 (inactive) | -0.24 | 0.423 (inactive) | -1.35 (inactive) | 0.449 (inactive) | -1.97 (inactive) | 2.18 | -0.532 (inactive) | 0.554 (inactive) | 0.8
CCOC(=O)[C@H](CC(C)C)NC(=O)CCC1CC(OC(=O)NCCc2ccc(F)cc2)CC2(CCCC(COC(=O)NCC(c3ccccc3)c3ccccc3)O2)O1 (stereo not given in full) | -1.18 (inactive) | -0.147 | 4 (inactive) | -0.523 (inactive) | 0.784 (inactive) | -0.316 (inactive) | 0.0441 | 1.47 (inactive) | 1.88 (inactive) | 1.52
COC(=O)[C@@H]1CC[C@H](C)[C@@H](c2ccc(C)cc2)N1C(=O)c1ccc(C=NOC[C@@H](C)[C@H](OCc2ccccc2)C(C)C)cc1 | -1.07 (inactive) | -0.18 | 1.25 (inactive) | -1.62 (inactive) | -0.467 (inactive) | -1.35 (inactive) | 2.57 | -1.28 (inactive) | -0.428 (inactive) | 0.388
CO[C@H]1COC(=O)[C@@H](C)COC(=O)[C@H](COCc2ccccc2)NC(=O)CC=C[C@H]1C | -1.17 (inactive) | -0.0654 | -0.262 (inactive) | 0.149 (inactive) | -0.0011 (inactive) | 0.156 (inactive) | 0.503 | -1.95 (inactive) | 0.126 (inactive) | 0.284
COc1cccc([C@@H]2Oc3ccc(OC)cc3C(=O)[C@H]2O)c1 | -0.542 (inactive) | -0.101 | 4.92 (inactive) | -0.384 (inactive) | 1.13 (inactive) | -1.28 (inactive) | 2.08 | -2.25 (inactive) | -1.51 (inactive) | -1.77
C#CCCCON=C1C[C@@H](O)[C@@H](O)[C@@H]2[C@@H]3C(=O)N(c4cccc(Oc5ccccc5)c4)C(=O)[C@@H]3CC[C@H]12 | 0.496 (inactive) | 0.042 | 1.7 (inactive) | 0.977 (inactive) | 0.773 (inactive) | 0.232 (inactive) | -0.203 | -0.683 (inactive) | 0.186 (inactive) | -0.676
CO[C@@H]1COC(=O)CC=C[C@@H](C)[C@H](OC)COC(=O)[C@@H](C)COC(=O)CC=C[C@H]1C | 0.604 (inactive) | -0.145 | -0.52 (inactive) | 0.409 (inactive) | -0.28 (inactive) | 0.377 (inactive) | -0.0303 | -0.387 (inactive) | 0.195 (inactive) | 0.479
CCN1C(=O)[C@H]2[C@H]3[C@H](O)[C@H](O)CC(=NOCC(C)C)[C@@H]3CC[C@H]2C1=O | -1.87 (inactive) | -0.245 | 0.344 (inactive) | 0.365 (inactive) | 0.456 (inactive) | 0.379 (inactive) | -0.126 | 0.603 (inactive) | 0.324 (inactive) | -0.654
C[C@@H]1CC[C@H]2C(=O)O[C@@H](COc3ccc(C(C)(C)C)cc3)CN2[C@@H]1c1ccc(Br)cc1 | 0.328 (inactive) | -0.229 | 0.857 (inactive) | 0.681 (inactive) | -1.34 (inactive) | 0.54 (inactive) | -0.0874 | -0.303 (inactive) | 0.732 (inactive) | 0.154
CCOC(=O)[C@H](CC(C)C)NC(=O)CCC1CC(OC(=O)NCCc2ccc(F)cc2)CC2(CCCC(COC(=O)NCCC(C)C)O2)O1 (stereo not given in full) | -1.14 (inactive) | 0.0451 | 6.28 (inactive) | 0.267 (inactive) | 0.0542 (inactive) | 0.0517 (inactive) | -0.326 | 1.26 (inactive) | -1.27 (inactive) | -0.8
CO[C@H]1COC(=O)[C@H](C)NC(=O)CC=C[C@@H](C)[C@H](OC)COC(=O)[C@@H](OCc2ccccc2)C=C[C@@H]1C | 0.31 (inactive) | -0.0544 | -0.352 (inactive) | 0.101 (inactive) | 0.912 (inactive) | 0.378 (inactive) | -0.191 | 1.18 (inactive) | 0.332 (inactive) | -0.017
O=C(NN=C1C[C@@H](O)[C@@H](O)[C@@H]2[C@@H]3C(=O)N(C4CCCCC4)C(=O)[C@@H]3CC[C@@H]12)OCc1ccccc1 | 0.536 (inactive) | -0.407 | 4.15 (inactive) | 0.586 (inactive) | 0.228 (inactive) | 0.229 (inactive) | -0.146 | -0.457 (inactive) | -0.223 (inactive) | 0.118
CCCNC(=O)OC[C@H]1O[C@H](CCON=C(C)C)C=C[C@@H]1Oc1ccc(OC)cc1 | -1.21 (inactive) | 0.209 | 0.683 (inactive) | 0.411 (inactive) | -0.551 (inactive) | 0.367 (inactive) | -0.131 | -0.278 (inactive) | 0.389 (inactive) | -0.533
COC(=O)CC=C[C@@H](C)[C@@H](C=NO[C@@H]1O[C@H](COC(C)=O)[C@@H](OC(C)=O)[C@H](OC(C)=O)[C@H]1OC(C)=O)NS(=O)(=O)c1ccc(C)cc1 | -0.673 (inactive) | -0.397 | 0.683 (inactive) | 0.54 (inactive) | 1.1 (inactive) | 0.294 (inactive) | -0.448 | 0.837 (inactive) | 0.968 (inactive) | 0.569
CON=C(C)CCC(=O)OC[C@H]1O[C@H](c2ccccc2)C=C[C@@H]1Oc1ccc(OC)cc1 | -2.31 (inactive) | -0.196 | 5.54 (inactive) | 1.17 (inactive) | 12.7 (active) | 0.49 (inactive) | -0.312 | -2.7 (inactive) | -0.458 (inactive) | -4.44
CCOC(=O)NN=C1C[C@@H](O)[C@@H](O)[C@@H]2[C@@H]3C(=O)N(Cc4ccc5c(c4)OCO5)C(=O)[C@@H]3CC[C@H]12 | 0.245 (inactive) | -0.239 | 5.49 (inactive) | 0.756 (inactive) | 0.41 (inactive) | 0.476 (inactive) | -0.4 | -3.49 (inactive) | -0.0101 (inactive) | -0.598
